Rows were chosen to be rich in hits. Some 22% of all compounds tested hit in one or more screens of this group.
CYP2C9 activ: increases human cytochrome P450 2C9 activity | P11712 | hit rate 1.4% among 96,000 | recombinant CYP2C9, luciferin-H conversion, luminescence; active compounds read high; factor 1 = untreated enzyme, 0 = blocked | activation factor at 5 µM;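 active = activation factor of 2 or more for CYP2C9 at a 5 µM dose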;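 also: 0 = sulfaphenazole-blocked wells and 1 = vehicle-only wells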
Target sequence (P11712 whole entry, looked up): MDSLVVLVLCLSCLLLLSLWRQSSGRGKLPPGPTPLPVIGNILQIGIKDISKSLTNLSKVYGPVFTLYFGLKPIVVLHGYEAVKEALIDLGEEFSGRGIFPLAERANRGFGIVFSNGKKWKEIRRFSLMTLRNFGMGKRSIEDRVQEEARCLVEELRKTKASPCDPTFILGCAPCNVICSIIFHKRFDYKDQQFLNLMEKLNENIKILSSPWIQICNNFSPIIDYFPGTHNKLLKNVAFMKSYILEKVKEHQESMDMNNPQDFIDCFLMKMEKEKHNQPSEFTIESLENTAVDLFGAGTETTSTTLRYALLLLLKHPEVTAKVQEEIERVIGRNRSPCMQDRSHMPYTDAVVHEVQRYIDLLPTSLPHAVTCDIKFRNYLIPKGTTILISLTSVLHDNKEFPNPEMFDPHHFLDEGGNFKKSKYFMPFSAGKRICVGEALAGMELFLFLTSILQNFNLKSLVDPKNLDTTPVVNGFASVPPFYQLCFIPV
CYP2C19 inhib: human CYP2C19 inhibition | P33261 | CYP2C19 Supersomes, luciferin-H EGE luminescence, 30 min | inhibition, % at 5 µM | hit rate 21% among 96,000 | AID 778;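 active = CYP2C19 inhibition above a set limit at 5 µM in the primary screen, cut at about 50% in these data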;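 also: plate controls were negative control wells for no effect and 2.5 mM tranylcypromine positive control for full effect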
cytoskel mod: alters cytoskeleton assembly in HUVEC cells; inhibition, % at 2 µM; hit rate 0.18% among 91,000; HUVEC TNFa F-actin phalloidin imaging, high content; AID 836;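 active = inhibition above the batch mean plus 3 SD and confirmed as a hit by visual image inspection, cut at about 30% in these data, passing the limit was not always enough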
E-sel TNF inh: TNF alpha driven E-selectin expression inhibition | HUVEC TNFa-induced E-selectin immunofluorescence, high content | inhibition, % at 2 µM | hit rate 0.71% among 120,000;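 active = inhibition above the batch mean plus 3 SD, and confirmed as a hit on visual image review, cut at about 43% in these data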;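 also: 0% = TNF-stimulated DMSO wells and 100% = unstimulated control wells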
CYP2C19 act: activators of human cytochrome P450 2C19; P33261; recombinant CYP2C19, luciferin-H EGE luminescence; active compounds read high; 0 = fully inhibited enzyme, 1 = untreated enzyme; activation factor at 5 µM; 96,000 tested, under 10 active;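 active = activation factor of at least 2 at 5 µM in the primary screen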;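 also: 0 = wells with 2.5 mM tranylcypromine and 1 = vehicle-only wells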
CYP2C9 inh: human CYP2C9 inhibition. P11712. CYP2C9 Supersomes, luciferin-H conversion, luminescence. inhibition, % at 5 µM. hit rate 20% among 96,000;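 active = blocking of liver enzyme CYP2C9 beyond about 50% at 5 µM, limit read from the data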
* = called active by the depositor; nt = no result given.

SMILES | CYP2C9 activ | CYP2C19 inhib | cytoskel mod | E-sel TNF inh | CYP2C19 act | CYP2C9 inh
CCOC(=O)C1CCCN(Cc2ccccc2F)C1 (stereo not given) | 1.2 | 75* | nt | 75* | 0.3 | -18
COc1ccc(CCNC(=O)C2(C)CCC(=O)N2Cc2ccc3c(c2)OCO3)cc1OC (stereo not given) | 1 | 54* | 10 | nt | 0.5 | -1
COc1cccc(NC(=O)CNC(=O)c2ccccc2)c1 | 0.5 | 50* | -11 | 11 | 0.5 | 46
O=c1c(O)c(-c2ccc3c(c2)OCO3)oc2ccccc12 | 0.8 | 0 | -29 | 4 | 1 | 15
Cn1c(=O)c2c(nc(NCc3ccco3)n2C/C=C/c2ccccc2)n(C)c1=O | 0.7 | 74* | nt | nt | 0.3 | 26
O=C(c1nn2c(C(F)(F)F)cc(-c3cccs3)nc2c1Cl)N1CCCc2ccccc21 | nt | nt | nt | -11 | nt | nt
C=C(C)Cn1c(-c2ccccc2)nc2ccccc21 | 0.6 | 69* | 4 | 16 | 0.3 | 42
Cc1cccc(N=C2NC(=O)/C(=C3/C(=O)N(C)c4ccccc43)S2)c1C | 0.1 | 50* | 22 | -24 | 0.5 | 93*
COC(=O)C1=C(C)N=C2SC(C)C(=O)N2C1c1cccs1 (stereo not given) | 0.9 | 30 | -11 | nt | 0.7 | 11
Cc1cc(C)cc(OCC(=O)OCC(=O)Nc2c(C)n(C)n(-c3ccccc3)c2=O)c1 | nt | nt | nt | -20 | nt | nt
Cc1ccc(-c2nc3ccccc3o2)cc1NC(=O)c1ccc2c(c1)OCO2 | 0.3 | 50 | 10 | -16 | 0.5 | 70*
O=c1ccc(S(=O)(=O)N2CCC(Cc3ccccc3)CC2)c[nH]1 | 0.7 | 35 | -11 | -6 | 0.6 | 33
Cc1ccc(CSc2nc3c(c(=O)[nH]c(=O)n3C)n2CCC(C)C)cc1 | 0.3 | 61* | -18 | nt | 0.4 | 75*
CN1CCN(S(=O)(=O)c2ccc(NC(=O)C(C)(C)C)cc2)CC1 | 1 | -9 | 11 | -18 | 1.1 | 1
COc1cccc(CSc2nc3ccccc3cc2C=O)c1 | 0.4 | 25 | 5 | -34 | 0.7 | 64*
COc1ccc(C=O)cc1COc1ccc(F)cc1F | 0.8 | 24 | 5 | 32 | 0.8 | 23
CCOC(=O)c1c(C#N)c(SCC(=O)Nc2ccc(OC)cc2)nc2c1CN(CC)CC2 | 0 | 52* | -3 | -15 | 0.5 | 98*
O=C(NCCCn1ccnc1)c1cccc(S(=O)(=O)Nc2ccccc2F)c1 | 0 | 61* | nt | -23 | 0.4 | 100*
Cc1ccc2nc(-c3ccccc3)cc(C(=O)N3CCc4ccccc4C3)c2c1 | 0.7 | 20 | 12 | -42 | 0.8 | 33
O=C1c2ccccc2CC1(Cc1ccccc1)Cc1ccccc1 | nt | nt | 1 | -21 | nt | nt
CC1CCc2c(sc3ncnc(NCc4cccnc4)c23)C1 (stereo not given) | nt | nt | nt | 8 | nt | nt
COc1ccc(CNC2CCCC2)c(OC)c1OC | 1.3 | -20 | -5 | nt | 1.2 | -25
CC1=C(C(=O)OC(C)C)C(C)C(C(=O)OC(C)C)=C(C)N1 | 0.1 | 100* | nt | -38 | 0 | 92*
COC(=O)c1ccc(CSc2nc3ccccc3c(=O)n2Cc2ccco2)o1 | 0 | 97* | -4 | -4 | 0 | 100*
Cc1ccnc(N2C(=O)c3ccccc3C2Nc2cccc(C)c2C)c1 (stereo not given) | nt | nt | nt | -19 | nt | nt
SMILES | CYP2C9 activ | CYP2C19 inhib | cytoskel mod | E-sel TNF inh | CYP2C19 act | CYP2C9 inh
Cc1cc(C)c(C#N)c(SCC(=O)Nc2ccccc2C(N)=O)n1 | 1 | 31 | -17 | 8 | 0.7 | 2
CCC(=O)Nc1ccc(S(=O)(=O)N2CCOCC2)cc1 | 0.9 | 7 | 8 | -1 | 0.9 | 11
C=CCNC(=O)C1CC(=O)N(c2ccc(OCC(=O)Nc3cccc(OC)c3)cc2)C1 (stereo not given) | 0.4 | 19 | 52* | 10 | 0.8 | 56*
CCOC(=O)c1c(C)c2c(n1C)CCC/C2=N\O | 0.7 | 60* | 7 | 33 | 0.4 | 33
COC(=O)CC1SC(=O)NC1=Nc1ccc(OC)cc1 (stereo not given) | 0.8 | 40 | -2 | 1 | 0.6 | 18
O=C(CCSCCc1ccccn1)Nc1ccc(Cc2ccncc2)cc1 | nt | nt | nt | -10 | nt | nt
CC(NS(=O)(=O)c1ccc(Br)cc1)C(N)=O (stereo not given) | 0.9 | -1 | -2 | -2 | 1 | 14
Cn1ccnc1SCC(=O)Nc1cccc(O)c1 | 0.9 | 6 | 2 | -1 | 0.9 | 9
CC(=O)Nc1ccc(NC(=O)CCn2nnc3ccccc32)cc1 | nt | nt | nt | -5 | nt | nt
CC(=O)Oc1cc2c(C(=O)NCCCN3CCOCC3)c(C)oc2c2ccccc12 | 0.9 | 14 | -39 | 1 | 0.9 | 11
O=C1OCC(CO)(CO)N=C1NNc1ccccc1Cl | 0.7 | 50* | 31* | -16 | 0.5 | 28
CC1=CC(C)(C)N(S(=O)(=O)c2ccc(F)cc2)c2ccccc21 | 0.5 | 58* | 4 | -8 | 0.4 | 46
COc1ccc(C(=S)N2CCN(C)CC2)cc1Br | 3.5* | 51* | 25 | nt | 0.5 | -247
COc1ccc(N/C=C(/C(C)=O)c2ccccc2)cc1 | 0.1 | 89* | -3 | -21 | 0.1 | 90*
CCOC(=O)CSC1=C(C#N)C(c2ccccc2Cl)C(C(=O)OC)C(=O)N1 (stereo not given) | 0.4 | 59* | nt | nt | 0.4 | 65*
CC(C)(C)n1nnnc1C(c1cccc(C#N)c1)N1CCCc2ccccc21 (stereo not given) | 0.1 | 91* | nt | nt | 0.1 | 94*
Cc1cc(C)nc(NC2=NC3CCCCC3N2)n1 (stereo not given) | 1 | -1 | -11 | -21 | 1 | 1
COc1ccc(C(=O)Oc2ccc(C(C)=O)cc2)c(OC)c1 | 1 | 59* | -16 | 12 | 0.4 | 3
CCn1c(SCC(=O)Nc2cccc(C)c2)nc2c(c1=O)SC(C)C2 (stereo not given) | 0.2 | 39 | 4 | nt | 0.6 | 75*
CCCCNS(=O)(=O)c1ccc2c(c1)oc(=O)n2CC(=O)OCC | 0.3 | 18 | 4 | nt | 0.8 | 72*
COc1ccc(-c2nn3cnnc3s2)cc1OC | 0.9 | 36 | -8 | -9 | 0.6 | 13
COc1ccc(NC(=O)c2[nH]ncc2[N+](=O)[O-])cc1 | nt | nt | nt | -18 | nt | nt
CCC(Sc1ncnc2sc(C)c(C)c12)C(=O)OC (stereo not given) | 0.1 | 65* | 8 | -12 | 0.4 | 93*
COc1ccc(NC(=O)CSc2nc(-c3ccncc3)nn2CC(=O)N2CCCC2)cc1 | 0.2 | 92* | nt | -16 | 0.1 | 83*
CCN(CC)S(=O)(=O)c1ccc(Oc2cccc(C(C)=O)c2)nc1 | 0.7 | 51* | 4 | -33 | 0.5 | 26
